Results: PubChem BioAssay (NCATS)
Records with an inconclusive call do not appear. Activity calls are given as the source filed them. Calls follow the shape of the dose curve; as a rule, active = well fitted inhibition curve with a large enough effect; inconclusive = small, poorly fitted or top-dose-only effect; inactive = flat fitted curve, though single readings scatter.

Assays:
CRL-7250 = normal cell line; experiment: Cytotoxic Profiling of Annotated Libraries Using Quantitative High-Throughput Screening (AID 1296008); details: Five cell lines viability, CellTiter-Glo ATP luminescence, 48-72 h; max response: hits give low values; as to max response: % is scaled to controls: 0 for no effect and ±100 for the full control effect
Outline: (§1)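 Compounds were pin-transferred onto cells and incubated 48 or 72 hr at 37 degree Celsius, 95% humidity. CellTiter-Glo was added, plates sat 10 min at room temperature, then ATP-coupled luminescence was imaged as the viability read-out.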

HEK293 = experiment: as above; details: Five cell lines viability, CellTiter-Glo ATP luminescence, 48-72 h; max response: hits give low values
Outline: as §1

HaCat = experiment: as above; details: Five cell lines viability, CellTiter-Glo ATP luminescence, 48-72 h; max response: hits give low values
Outline: as §1

FAB9 = experiment: qHTS profiling for inhibitors of Plasmodium falciparum proliferation (AID 504749); also: potency is read from the fitted curve at half-maximal effect; details: P. falciparum in erythrocytes, SYBR Green DNA, 72 h; series mostly up to 28.7 µM
Outline: (§2)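 Parasite proliferation within erythrocytes, 72 h exposure. Endpoint: SYBR Green I fluorescence after overnight lysis at room temperature. Controls: 0.29 uM artemisinin, DMSO.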

GB4 = experiment: as above; details: P. falciparum in erythrocytes, SYBR Green DNA, 72 h; series mostly up to 28.7 µM
Outline: as §2

HB3 = experiment: as above; details: P. falciparum in erythrocytes, SYBR Green DNA, 72 h; series mostly up to 28.7 µM
Outline: as §2

ICS = experiment: as above; details: P. falciparum in erythrocytes, SYBR Green DNA, 72 h; series mostly up to 28.7 µM
Outline: as §2

JCK = experiment: as above; details: P. falciparum in erythrocytes, SYBR Green DNA, 72 h; series mostly up to 28.7 µM
Outline: as §2

N140 = experiment: as above; details: P. falciparum in erythrocytes, SYBR Green DNA, 72 h; series mostly up to 28.7 µM
Outline: as §2

P93_24 = experiment: as above; details: P. falciparum in erythrocytes, SYBR Green DNA, 72 h; series mostly up to 28.7 µM
Outline: as §2

P94_40 = experiment: as above; details: P. falciparum in erythrocytes, SYBR Green DNA, 72 h; series mostly up to 28.7 µM
Outline: as §2

PAD = experiment: as above; details: P. falciparum in erythrocytes, SYBR Green DNA, 72 h; series mostly up to 28.7 µM
Outline: as §2

PC15 = experiment: as above; details: P. falciparum in erythrocytes, SYBR Green DNA, 72 h; series mostly up to 28.7 µM
Outline: as §2

PC26 = experiment: as above; details: P. falciparum in erythrocytes, SYBR Green DNA, 72 h; series mostly up to 28.7 µM
Outline: as §2

PC49 = experiment: as above; details: P. falciparum in erythrocytes, SYBR Green DNA, 72 h; series mostly up to 28.7 µM
Outline: as §2

SC27B = experiment: as above; details: P. falciparum in erythrocytes, SYBR Green DNA, 72 h; series mostly up to 28.7 µM
Outline: as §2

TAB109 = experiment: as above; details: P. falciparum in erythrocytes, SYBR Green DNA, 72 h; series mostly up to 28.7 µM
Outline: as §2

TAB113 = experiment: as above; details: P. falciparum in erythrocytes, SYBR Green DNA, 72 h; series mostly up to 28.7 µM
Outline: as §2

TAB165 = experiment: as above; details: P. falciparum in erythrocytes, SYBR Green DNA, 72 h; series mostly up to 28.7 µM
Outline: as §2

W2 = experiment: as above; details: P. falciparum in erythrocytes, SYBR Green DNA, 72 h; series mostly up to 28.7 µM
Outline: as §2
Also: nearly all actives have a fitted effect of over 60% in size.

C[C@]12CC[C@H]3[C@@H]([C@H](O)CC4=CC(=O)CC[C@@]43C)[C@@H]1CC[C@@H]2O
inactive: outcome (CRL-7250) | max response (HEK293) -7.8% | max response (HaCat) -25.7%

c1ccc2sc(SNC3CCCCC3)nc2c1
inactive: Potency (FAB9) | Potency (GB4) | Potency (HB3) | Potency (ICS) | Potency (JCK) | Potency (N140) | Potency (P93_24) | Potency (P94_40) | Potency (PAD) | Potency (PC15) | Potency (PC26) | Potency (PC49) | Potency (SC27B) | Potency (TAB109) | Potency (TAB113) | Potency (TAB165)

OCCCCC#Cc1cncc(OC[C@@H]2CCN2)c1
inactive: outcome (CRL-7250) | max response (HEK293) -3.98% | outcome (HaCat)

CC(CCc1ccc(O)cc1)O[C@@H]1O[C@H](CO[C@H]2OC[C@](O)(CO)[C@H]2O)[C@@H](O)[C@H](O)[C@H]1O (stereo not given in full)
inactive: outcome (CRL-7250) | outcome (HEK293) | outcome (HaCat)

CN1CCCC1CCOC(c1cc2nccc(C(=O)O)c2[nH]1)c1ccccc1Cl (stereo not given)
inactive: outcome (CRL-7250) | max response (HEK293) 1.78% | max response (HaCat) -3.9%

CC1C/C=C/C(O)C(O)CC/C=C/c2cc(O)cc(O)c2C(=O)O1 (stereo not given)
inactive: outcome (CRL-7250) | outcome (HEK293) | max response (HaCat) -2.35%

COc1cc(C)[nH]c(=O)c1CNC(=O)c1c(C)n([C@H](C)C2CCOCC2)c2ccccc12
inactive: outcome (CRL-7250) | outcome (HEK293) | max response (HaCat) 4.27%

C[C@H](NC(=O)Cc1cc(F)cc(F)c1)C(=O)N[C@@H]1N=C(c2ccccc2)c2ccccc2N(C)C1=O
inactive: outcome (CRL-7250) | max response (HEK293) -14.2% | outcome (HaCat)

COc1ccccc1CN[C@H]1C2CCN(CC2)[C@H]1C(c1ccccc1)c1ccccc1
inactive: outcome (CRL-7250) | max response (HEK293) -17% | outcome (HaCat)

CC[N+](C)(CC)CCOC(=O)C(O)(c1ccccc1)c1ccccc1
inactive: Potency (FAB9) | Potency (GB4) | Potency (HB3) | Potency (ICS) | Potency (JCK) | Potency (N140) | Potency (P93_24) | Potency (P94_40) | Potency (PAD) | Potency (PC15) | Potency (PC26) | Potency (PC49) | Potency (SC27B) | Potency (TAB109) | Potency (TAB113) | Potency (TAB165) | Potency (W2)

S=C=S
inactive: Potency (FAB9) | Potency (GB4) | Potency (HB3) | Potency (ICS) | Potency (JCK) | Potency (N140) | Potency (P93_24) | Potency (P94_40) | Potency (PAD) | Potency (PC15) | Potency (PC26) | Potency (PC49) | Potency (SC27B) | Potency (TAB109) | Potency (TAB113) | Potency (TAB165) | Potency (W2)

ClC1C(Cl)C(Cl)C(Cl)C(Cl)C1Cl (stereo not given)
inactive: Potency (FAB9) | Potency (GB4) | Potency (HB3) | Potency (ICS) | Potency (JCK) | Potency (N140) | Potency (P93_24) | Potency (P94_40) | Potency (PAD) | Potency (PC15) | Potency (PC26) | Potency (PC49) | Potency (SC27B) | Potency (TAB109) | Potency (TAB113) | Potency (TAB165) | Potency (W2)

C=CCN(C1=NCCN1)c1c(Cl)cccc1Cl
inactive: Potency (FAB9) | Potency (GB4) | Potency (HB3) | Potency (ICS) | Potency (JCK) | Potency (N140) | Potency (P93_24) | Potency (P94_40) | Potency (PAD) | Potency (PC15) | Potency (PC26) | Potency (PC49) | Potency (SC27B) | Potency (TAB109) | Potency (TAB113) | Potency (TAB165) | Potency (W2)

O=[N+]([O-])C(Br)(CO)CO
inactive: Potency (FAB9) | Potency (GB4) | Potency (HB3) | Potency (ICS) | Potency (JCK) | Potency (N140) | Potency (P93_24) | Potency (P94_40) | Potency (PAD) | Potency (PC15) | Potency (PC26) | Potency (PC49) | Potency (SC27B) | Potency (TAB109) | Potency (TAB113) | Potency (TAB165)

CNC(=O)OCC[N+](C)(C)C
inactive: Potency (FAB9) | Potency (GB4) | Potency (HB3) | Potency (ICS) | Potency (JCK) | Potency (N140) | Potency (P93_24) | Potency (P94_40) | Potency (PAD) | Potency (PC15) | Potency (PC26) | Potency (PC49) | Potency (SC27B) | Potency (TAB109) | Potency (TAB113) | Potency (TAB165) | Potency (W2)

CCCCNCC(O)c1ccc(O)cc1 (stereo not given)
active: Potency (JCK) 1.12 µM
inactive: Potency (FAB9) | Potency (GB4) | Potency (HB3) | Potency (ICS) | Potency (N140) | Potency (P93_24) | Potency (P94_40) | Potency (PAD) | Potency (PC15) | Potency (PC26) | Potency (PC49) | Potency (SC27B) | Potency (TAB109) | Potency (TAB113) | Potency (TAB165) | Potency (W2)

ClC=C(Cl)Cl
inactive: Potency (FAB9) | Potency (GB4) | Potency (HB3) | Potency (ICS) | Potency (JCK) | Potency (N140) | Potency (P93_24) | Potency (P94_40) | Potency (PAD) | Potency (PC15) | Potency (PC26) | Potency (PC49) | Potency (SC27B) | Potency (TAB109) | Potency (TAB113) | Potency (TAB165) | Potency (W2)

Clc1ccc(C2(Cn3cncn3)OCCO2)c(Cl)c1
inactive: Potency (FAB9) | Potency (GB4) | Potency (HB3) | Potency (ICS) | Potency (JCK) | Potency (N140) | Potency (P93_24) | Potency (P94_40) | Potency (PAD) | Potency (PC15) | Potency (PC26) | Potency (PC49) | Potency (SC27B) | Potency (TAB109) | Potency (TAB113) | Potency (TAB165) | Potency (W2)

CC(C)(O)C1C2OC(=O)C1C1(O)CC3OC34C(=O)OC2C14C (stereo not given)
inactive: Potency (FAB9) | Potency (GB4) | Potency (HB3) | Potency (ICS) | Potency (JCK) | Potency (N140) | Potency (P93_24) | Potency (P94_40) | Potency (PAD) | Potency (PC15) | Potency (PC26) | Potency (PC49) | Potency (SC27B) | Potency (TAB109) | Potency (TAB113) | Potency (TAB165) | Potency (W2)

O=P(O)(O)C(Cl)(Cl)P(=O)(O)O
inactive: Potency (FAB9) | Potency (GB4) | Potency (HB3) | Potency (ICS) | Potency (JCK) | Potency (N140) | Potency (P93_24) | Potency (P94_40) | Potency (PAD) | Potency (PC15) | Potency (PC26) | Potency (PC49) | Potency (SC27B) | Potency (TAB109) | Potency (TAB113) | Potency (TAB165) | Potency (W2)

C[C@]12CCC(=O)C[C@@H]1CC[C@@H]1[C@@H]2CC[C@]2(C)[C@@H](O)CC[C@@H]12
inactive: Potency (FAB9) | Potency (GB4) | Potency (HB3) | Potency (ICS) | Potency (JCK) | Potency (N140) | Potency (P93_24) | Potency (P94_40) | Potency (PAD) | Potency (PC15) | Potency (PC26) | Potency (PC49) | Potency (SC27B) | Potency (TAB109) | Potency (TAB113) | Potency (TAB165) | Potency (W2)

O=C/C=C/c1ccccc1
inactive: Potency (FAB9) | Potency (GB4) | Potency (HB3) | Potency (ICS) | Potency (JCK) | Potency (N140) | Potency (P93_24) | Potency (P94_40) | Potency (PAD) | Potency (PC15) | Potency (PC26) | Potency (PC49) | Potency (SC27B) | Potency (TAB109) | Potency (TAB113) | Potency (TAB165) | Potency (W2)
